Broadly, the AC50 is the concentration giving half of the maximal activity seen.

Assay [1] is described as follows: BSK_LPS_PGE2: BioMAP Diversity Plus: LPS Assay for Prostaglandin E2 (PGE2) Biomarker Activity (AID 2283082). Conditions: primary human HUVEC with PBMC; actives raise or lower the signal. Summed up: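 Compounds were added to the LPS co-culture of endothelium and PBMC, and PGE2 was measured by ELISA after 24 h. Responses in either direction were fitted with DMSO as baseline.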

Read-out in assay [2]: Macrophage colony-stimulating factor (MCSF), CSF1 (gene 1435)
Put plainly: BSK_LPS_MCSF: BioMAP Diversity Plus: LPS Assay for Macrophage colony-stimulating factor (MCSF) Biomarker Activity (AID 2283083). Conditions: primary human HUVEC with PBMC; actives raise or lower the signal. A digest of the protocol:
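Bidirectional fitting against DMSO was applied to M-CSF levels read by ELISA at 24 h post-dose. The system pairs human umbilical vein endothelium with peripheral blood mononuclear cells; parallel SRB staining tracked cytotoxicity.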

Read-out in assay [3]: Tissue Factor, F3 (gene 2152)
Put plainly: BSK_LPS_TissueFactor: BioMAP Diversity Plus: LPS Assay for Tissue Factor Biomarker Activity (AID 2283084). Conditions: primary human HUVEC with PBMC; actives raise or lower the signal. A digest of the protocol: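 Compound was added to an endothelial cell/PBMC co-culture, and after 24 h tissue factor (CD142) was read by ELISA. Gain or loss of signal was fitted against a DMSO baseline, and parallel SRB staining (560 nm) tracked overt cytotoxicity.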

Read-out in assay [4]: Tumor necrosis factor (Homo sapiens) (UniProt P01375)
Description: BSK_LPS_TNFa: BioMAP Diversity Plus: LPS Assay for Tumour Necrosis Factor alpha (TNFa) Biomarker Activity (AID 2283085).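 As to AC50: TNFa protein level quantified by ELISA in the co-culture.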 Conditions: primary human HUVEC with PBMC; actives raise or lower the signal. A digest of the protocol:
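Cells (umbilical vein endothelium plus peripheral blood mononuclear cells) were dosed with chemical, incubated 24 h, then TNFa was quantified by ELISA; values derive from bidirectional fitting with DMSO as baseline.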

Read-out in assay [5]: Vascular cell adhesion molecule 1 (VCAM1), VCAM1 (gene 7412)
Description: BSK_LPS_VCAM1: BioMAP Diversity Plus: LPS Assay for Vascular cell adhesion molecule 1 (VCAM1) Biomarker Activity (AID 2283086). Conditions: primary human HUVEC with PBMC; actives raise or lower the signal. Summed up: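 Cells are dosed in an LPS-stimulated endothelial/mononuclear co-culture and, after 24 h, VCAM-1 is quantified by ELISA. Activity in either direction is fitted relative to the DMSO negative control.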

Read-out in assay [6]: CD38, CD38 (gene 952)
Description: BSK_SAg_CD38: BioMAP Diversity Plus: SAg Assay for CD38 Biomarker Activity (AID 2283087). Conditions: primary human HUVEC with PBMC; actives raise or lower the signal. A digest of the protocol: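 CD38 quantified by ELISA (fluorescence) in a superantigen-activated endothelial cell–PBMC co-culture at 24 h post-dose. Activity fitted in both directions relative to DMSO; parallel SRB and Alamar Blue cytotoxicity read-outs.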

Read-out in assay [7]: CD40, CD40 (gene 958)
Description: BSK_SAg_CD40: BioMAP Diversity Plus: SAg Assay for CD40 Biomarker Activity (AID 2283088). Conditions: primary human HUVEC with PBMC; actives raise or lower the signal. Summed up: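 CD40 is measured by fluorescence ELISA in an endothelial/PBMC primary human co-culture at 24 h post-dose. Fitting is bidirectional, DMSO baseline. Parallel SRB staining (560 nm) flags cytotoxicity.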

Read-out in assay [8]: CD69, CD69 (gene 969)
Description: BSK_SAg_CD69: BioMAP Diversity Plus: SAg Assay for CD69 Biomarker Activity (AID 2283089). Conditions: primary human HUVEC with PBMC; actives raise or lower the signal. A digest of the protocol: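 Primary human vascular co-culture (umbilical vein endothelium with peripheral blood mononuclear cells) exposed to test chemical for 24 h. CD69 levels quantified by fluorescence ELISA; DMSO served as negative control for bidirectional fitting.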

Read-out in assay [9]: Monocyte Chemoattractant Protein-1 (MCP1), CCL2 (gene 6347)
Put plainly: BSK_SAg_MCP1: BioMAP Diversity Plus: SAg Assay for Monocyte Chemoattractant Protein-1 (MCP1) Biomarker Activity (AID 2283090). Conditions: primary human HUVEC with PBMC; actives raise or lower the signal. A digest of the protocol:
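Values derive from bidirectional fitting of ELISA-measured MCP1 against DMSO controls. Readings were taken 24 h after dosing human vascular endothelial cells co-cultured with peripheral blood mononuclear cells under superantigen stimulation.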

Read-out in assay [10]: E-selectin (Homo sapiens) (UniProt P16581)
Description: BSK_SAg_Eselectin: BioMAP Diversity Plus: SAg Assay for Eselectin Biomarker Activity (AID 2283091). Conditions: primary human HUVEC with PBMC; actives raise or lower the signal. Summed up: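 Cell-surface E-selectin is read by ELISA at 24 h in the SAg co-culture of HUVEC and PBMC. Curves are fitted in both directions relative to DMSO. Parallel SRB total-protein staining tracks overt toxicity.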

Read-out in assay [11]: Monokine induced gamma interferon (MIG), CXCL9 (gene 4283)
Description: BSK_SAg_MIG: BioMAP Diversity Plus: SAg Assay for Monokine induced gamma interferon (MIG) Biomarker Activity (AID 2283092). Conditions: primary human HUVEC with PBMC; actives raise or lower the signal. A digest of the protocol: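 Endothelial cells and PBMC were co-cultured, exposed to test chemicals, and sampled 24 h later. MIG was measured by ELISA, and responses were fitted in both directions relative to DMSO.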

Assay [12] in a line: BSK_SAg_PBMCCytotoxicity: PBMC Cytotoxicity Assessment in the BioMAP Diversity Plus: SAg Assay (AID 2283093).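 Also: PBMC viability measured as Alamar Blue reduction fluorescence at 546/580 nm; fitted both ways against DMSO so a hit may be loss or gain of signal.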 Conditions: primary human HUVEC with PBMC. Summed up: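 Alamar Blue reduction (6 h, ex/em 546/580 nm) read after 90 h culture of PBMC pre-dosed 1 h then stimulated with SEB plus TSST-1, 20 ng/mL each. Gain or loss of signal fitted relative to DMSO.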
Read-out in assay [13]: Interleukin-8 (IL8), CXCL8 (gene 3576)
Put plainly: BSK_SAg_IL8: BioMAP Diversity Plus: SAg Assay for Interleukin-8 (IL8) Biomarker Activity (AID 2283094). Conditions: primary human HUVEC with PBMC; actives raise or lower the signal. Summed up:
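Chemicals were dosed onto a human endothelial–PBMC co-culture, and IL-8 was quantified by ELISA after 24 h. Both increases and decreases were fitted relative to DMSO.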

Assay [14] is described as follows: BSK_SAg_Proliferation: Cell Proliferation Assessment in the BioMAP Diversity Plus: SAg Assay (AID 2283095).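 Also: relative cell number as total protein by SRB absorbance in sub-confluent culture.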 Conditions: primary human HUVEC with PBMC. A digest of the protocol: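 Absorbance of sulforhodamine B at 560 nm reports total protein in a human vascular endothelial/PBMC co-culture after 96 h chemical exposure. Gain or loss of signal is fitted in both directions against DMSO.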

Assay [15] is described as follows: BSK_SAg_SRB: Viability Assessment in the BioMAP Diversity Plus: SAg Assay (AID 2283096).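 Also: cells read one day after compound addition; hits may be either gain or loss of signal compared with DMSO.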 Conditions: primary human HUVEC with PBMC. A digest of the protocol:
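SRB absorbance at 560 nm served as the viability read-out. Cells (HUVEC plus peripheral blood mononuclear cells) were TCA-fixed and stained 24 h post-dosing; activity fitted in both directions against DMSO controls.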

Assay [16] has as its target human CYP1A1, CYP1A1 (gene 1543) (UniProt P04798). Description: NVS_ADME_hCYP1A1: NovaScreen (NVS) CYP450-related Enzyme Activity (ADME) Assay for human CYP1A1 (AID 2283100; active = hit-call score of the fitted dose curve at least 0.9, where 1 is the maximum). Summed up: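 Chemicals were first tested in duplicate at 10 uM, and those passing a 30% inhibition threshold were rerun as concentration series topping at 20 uM. Fluorescence read-out of recombinant enzyme turnover after 1 h, relative to acetonitrile.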

The target in assay [17] is human CYP2B6, CYP2B6 (gene 1555) (UniProt P20813). Put plainly: NVS_ADME_hCYP2B6: NovaScreen (NVS) CYP450-related Enzyme Activity (ADME) Assay for human CYP2B6 (AID 2283101; active = hit-call score of the fitted dose curve at least 0.9, where 1 is the maximum). Summed up:
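Cell-free recombinant enzyme assay with a fluorogenic substrate; fluorescence intensity read 1 hour after dosing. Loss of signal relative to acetonitrile negative control indicates inhibition. Primary screen run in duplicate at 10 uM, actives then tested in concentration series.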

Results filed as inconclusive are left out. Activity calls are given as the source filed them. The calls were made as follows, unless noted: active = hit-call score of the fitted dose curve at least 0.9, where 1 is the maximum; inactive = score below 0.9.

Chain of E-selectin (Homo sapiens) (P16581 whole entry, looked up): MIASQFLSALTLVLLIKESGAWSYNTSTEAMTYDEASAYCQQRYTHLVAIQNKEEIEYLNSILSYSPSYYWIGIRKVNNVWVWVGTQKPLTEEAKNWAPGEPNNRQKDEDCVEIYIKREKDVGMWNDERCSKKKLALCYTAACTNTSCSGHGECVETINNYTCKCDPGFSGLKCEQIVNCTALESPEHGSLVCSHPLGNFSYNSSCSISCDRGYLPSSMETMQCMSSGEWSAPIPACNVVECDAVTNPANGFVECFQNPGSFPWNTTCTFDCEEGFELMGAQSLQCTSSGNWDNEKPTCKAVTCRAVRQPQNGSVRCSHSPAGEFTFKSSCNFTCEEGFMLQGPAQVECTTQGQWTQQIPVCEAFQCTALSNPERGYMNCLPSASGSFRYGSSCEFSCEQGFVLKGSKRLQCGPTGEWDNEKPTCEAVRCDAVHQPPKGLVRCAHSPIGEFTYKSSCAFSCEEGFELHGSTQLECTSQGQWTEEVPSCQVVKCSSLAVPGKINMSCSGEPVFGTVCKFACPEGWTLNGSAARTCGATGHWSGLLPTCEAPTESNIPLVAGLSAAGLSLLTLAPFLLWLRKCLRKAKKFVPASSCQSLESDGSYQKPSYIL
Chain of Tumor necrosis factor (Homo sapiens) (P01375 whole entry, looked up): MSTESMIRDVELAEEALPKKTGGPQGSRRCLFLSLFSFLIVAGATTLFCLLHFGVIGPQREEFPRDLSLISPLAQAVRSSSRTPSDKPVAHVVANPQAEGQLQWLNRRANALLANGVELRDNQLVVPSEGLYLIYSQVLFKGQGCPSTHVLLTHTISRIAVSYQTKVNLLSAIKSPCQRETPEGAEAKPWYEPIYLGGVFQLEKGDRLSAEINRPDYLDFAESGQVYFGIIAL
Chain of human CYP1A1, CYP1A1 (gene 1543) (P04798 whole entry, looked up): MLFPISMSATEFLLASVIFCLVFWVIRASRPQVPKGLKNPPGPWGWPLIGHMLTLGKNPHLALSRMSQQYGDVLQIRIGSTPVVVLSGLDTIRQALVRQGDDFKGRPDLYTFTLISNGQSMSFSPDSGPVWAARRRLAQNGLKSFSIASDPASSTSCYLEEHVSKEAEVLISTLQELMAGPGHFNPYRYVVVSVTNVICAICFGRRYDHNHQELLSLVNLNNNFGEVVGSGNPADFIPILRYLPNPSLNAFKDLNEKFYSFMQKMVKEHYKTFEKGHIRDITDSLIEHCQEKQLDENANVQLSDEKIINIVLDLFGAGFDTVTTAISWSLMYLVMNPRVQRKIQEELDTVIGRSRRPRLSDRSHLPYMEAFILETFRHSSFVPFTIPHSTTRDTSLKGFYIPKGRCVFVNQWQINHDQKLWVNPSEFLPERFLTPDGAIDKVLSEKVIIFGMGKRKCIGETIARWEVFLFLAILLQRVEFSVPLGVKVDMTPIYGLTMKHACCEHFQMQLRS
Chain of human CYP2B6, CYP2B6 (gene 1555) (P20813 whole entry, looked up): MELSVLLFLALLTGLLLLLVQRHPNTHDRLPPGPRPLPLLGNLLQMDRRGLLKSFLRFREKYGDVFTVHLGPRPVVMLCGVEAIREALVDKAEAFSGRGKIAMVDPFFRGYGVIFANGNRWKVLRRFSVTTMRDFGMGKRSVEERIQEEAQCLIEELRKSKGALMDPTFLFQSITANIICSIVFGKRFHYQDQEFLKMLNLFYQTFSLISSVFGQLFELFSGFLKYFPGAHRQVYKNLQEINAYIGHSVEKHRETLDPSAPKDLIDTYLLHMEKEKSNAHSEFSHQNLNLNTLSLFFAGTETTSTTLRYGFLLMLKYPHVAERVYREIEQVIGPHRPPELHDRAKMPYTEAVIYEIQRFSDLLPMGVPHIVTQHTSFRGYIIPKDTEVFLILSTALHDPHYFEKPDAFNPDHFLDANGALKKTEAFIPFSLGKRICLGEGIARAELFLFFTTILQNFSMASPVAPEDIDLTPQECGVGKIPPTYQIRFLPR

Consider `C=CCc1ccc2c(c1)OCO2`, for which the outcome in assay [1], in assay [2], in [3], in assay [4], in [5] and in [6] was inactive. Also, the outcome in assay [7], in assay [8], in assay [9], in assay [10], in assay [11] and in assay [12] was inactive. The result in [13], in assay [14] and in assay [15] was inactive.
As for `C1=Cc2cccc3cccc1c23`, the result in assay [1], in [2], in [3], in assay [5], in assay [6] and in assay [7] was inactive. Further, the outcome in [8], in assay [9], in assay [10], in assay [11], in [12] and in assay [13] was inactive. Moreover, the outcome in [14] and in assay [15] was inactive.
In the case of `c1ccc2c(c1)-c1cccc3cccc-2c13`, the result in [1], in [2], in [3], in [5], in assay [6] and in assay [8] was inactive. Also, the result in assay [9], in [11], in assay [12] and in [14] was inactive. Moreover, the AC50 in assay [4] is 4.36 µM (active); in assay [7], 31.2 µM (active); in assay [10], 31.6 µM (active); in assay [13], 32.2 µM (active); in assay [15], 29.5 µM (active).
Turning to `CC(C)(C)OOC(=O)c1ccccc1`, the outcome in assay [1], in assay [2], in assay [3], in [4], in assay [5] and in assay [6] was inactive. Besides, the outcome in [8], in assay [9], in assay [10], in [11], in [12] and in assay [13] was inactive. Besides, the outcome in assay [14] and in [15] was inactive.
For `CN(C)c1ccc(C(=O)c2ccc(N(C)C)cc2)cc1`, the AC50 was 2.63 µM (active) in assay [1]; 14.4 µM (active) in assay [5]; 20 µM (active) in assay [6]; 0.578 µM (active) in [14]; 14.6 µM (active) in assay [15]. Moreover, the result in assay [2], in assay [3], in [4], in assay [7], in assay [8] and in [9] was inactive. Further, the result in assay [10], in assay [11], in [12] and in assay [13] was inactive.
Take `Nc1ccc(Cc2ccc(N)cc2)cc1`: the AC50 in [1] was 8.34 µM (active); in assay [10] it was 13.6 µM (active); in assay [17] it was 0.719 µM (active). For the same molecule, the outcome in assay [2], in [3], in assay [4], in assay [5], in [6] and in [7] was inactive. Besides, the result in assay [8], in [9], in assay [11], in assay [12], in [13] and in assay [14] was inactive. For the same molecule, the outcome in assay [15] and in assay [16] was inactive.
Turning to `OCCCl`, the outcome in assay [1], in assay [2], in assay [3], in [4], in assay [5] and in [6] was inactive. Also, the outcome in assay [7], in assay [8], in assay [9], in assay [10], in assay [11] and in assay [12] was inactive. The outcome in assay [13], in [14] and in assay [15] was inactive.
Take `OCCOCCO`: the outcome in [1], in [2], in [3], in assay [4], in assay [5] and in assay [6] was inactive. The outcome in assay [7], in [8], in assay [9], in assay [10], in assay [11] and in assay [12] was inactive. Further, the outcome in assay [13], in [14] and in [15] was inactive.

Source of the values: PubChem BioAssay (EPA / NIEHS).
